# Compound: C#CCNC(=O)CCSSCCC(=O)NCCc1ccc(C=O)c(C=O)c1
# Test: lysine labeling ratio R10:1 (500 µM / 50 µM probe), SILAC-ABPP in living cells; higher = lower intrinsic lysine reactivity toward the probe, active = 2 or less
# Details: HeLa; probe concentrations 500 vs 50 µM
# Procedure, shortened: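 For each lysine, R is the median over forward and reverse replicates of the filtered median MS1 peptide ratio of high probe to low probe. The probe, an alkyne-tagged, disulfide-linked lysine probe, was given at 500 µM or 50 µM to living SILAC light and heavy HeLa cells in PBS at room temperature, with label swaps. Values are capped at 20.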
# UniProt P46531, sequence (P46531 whole entry): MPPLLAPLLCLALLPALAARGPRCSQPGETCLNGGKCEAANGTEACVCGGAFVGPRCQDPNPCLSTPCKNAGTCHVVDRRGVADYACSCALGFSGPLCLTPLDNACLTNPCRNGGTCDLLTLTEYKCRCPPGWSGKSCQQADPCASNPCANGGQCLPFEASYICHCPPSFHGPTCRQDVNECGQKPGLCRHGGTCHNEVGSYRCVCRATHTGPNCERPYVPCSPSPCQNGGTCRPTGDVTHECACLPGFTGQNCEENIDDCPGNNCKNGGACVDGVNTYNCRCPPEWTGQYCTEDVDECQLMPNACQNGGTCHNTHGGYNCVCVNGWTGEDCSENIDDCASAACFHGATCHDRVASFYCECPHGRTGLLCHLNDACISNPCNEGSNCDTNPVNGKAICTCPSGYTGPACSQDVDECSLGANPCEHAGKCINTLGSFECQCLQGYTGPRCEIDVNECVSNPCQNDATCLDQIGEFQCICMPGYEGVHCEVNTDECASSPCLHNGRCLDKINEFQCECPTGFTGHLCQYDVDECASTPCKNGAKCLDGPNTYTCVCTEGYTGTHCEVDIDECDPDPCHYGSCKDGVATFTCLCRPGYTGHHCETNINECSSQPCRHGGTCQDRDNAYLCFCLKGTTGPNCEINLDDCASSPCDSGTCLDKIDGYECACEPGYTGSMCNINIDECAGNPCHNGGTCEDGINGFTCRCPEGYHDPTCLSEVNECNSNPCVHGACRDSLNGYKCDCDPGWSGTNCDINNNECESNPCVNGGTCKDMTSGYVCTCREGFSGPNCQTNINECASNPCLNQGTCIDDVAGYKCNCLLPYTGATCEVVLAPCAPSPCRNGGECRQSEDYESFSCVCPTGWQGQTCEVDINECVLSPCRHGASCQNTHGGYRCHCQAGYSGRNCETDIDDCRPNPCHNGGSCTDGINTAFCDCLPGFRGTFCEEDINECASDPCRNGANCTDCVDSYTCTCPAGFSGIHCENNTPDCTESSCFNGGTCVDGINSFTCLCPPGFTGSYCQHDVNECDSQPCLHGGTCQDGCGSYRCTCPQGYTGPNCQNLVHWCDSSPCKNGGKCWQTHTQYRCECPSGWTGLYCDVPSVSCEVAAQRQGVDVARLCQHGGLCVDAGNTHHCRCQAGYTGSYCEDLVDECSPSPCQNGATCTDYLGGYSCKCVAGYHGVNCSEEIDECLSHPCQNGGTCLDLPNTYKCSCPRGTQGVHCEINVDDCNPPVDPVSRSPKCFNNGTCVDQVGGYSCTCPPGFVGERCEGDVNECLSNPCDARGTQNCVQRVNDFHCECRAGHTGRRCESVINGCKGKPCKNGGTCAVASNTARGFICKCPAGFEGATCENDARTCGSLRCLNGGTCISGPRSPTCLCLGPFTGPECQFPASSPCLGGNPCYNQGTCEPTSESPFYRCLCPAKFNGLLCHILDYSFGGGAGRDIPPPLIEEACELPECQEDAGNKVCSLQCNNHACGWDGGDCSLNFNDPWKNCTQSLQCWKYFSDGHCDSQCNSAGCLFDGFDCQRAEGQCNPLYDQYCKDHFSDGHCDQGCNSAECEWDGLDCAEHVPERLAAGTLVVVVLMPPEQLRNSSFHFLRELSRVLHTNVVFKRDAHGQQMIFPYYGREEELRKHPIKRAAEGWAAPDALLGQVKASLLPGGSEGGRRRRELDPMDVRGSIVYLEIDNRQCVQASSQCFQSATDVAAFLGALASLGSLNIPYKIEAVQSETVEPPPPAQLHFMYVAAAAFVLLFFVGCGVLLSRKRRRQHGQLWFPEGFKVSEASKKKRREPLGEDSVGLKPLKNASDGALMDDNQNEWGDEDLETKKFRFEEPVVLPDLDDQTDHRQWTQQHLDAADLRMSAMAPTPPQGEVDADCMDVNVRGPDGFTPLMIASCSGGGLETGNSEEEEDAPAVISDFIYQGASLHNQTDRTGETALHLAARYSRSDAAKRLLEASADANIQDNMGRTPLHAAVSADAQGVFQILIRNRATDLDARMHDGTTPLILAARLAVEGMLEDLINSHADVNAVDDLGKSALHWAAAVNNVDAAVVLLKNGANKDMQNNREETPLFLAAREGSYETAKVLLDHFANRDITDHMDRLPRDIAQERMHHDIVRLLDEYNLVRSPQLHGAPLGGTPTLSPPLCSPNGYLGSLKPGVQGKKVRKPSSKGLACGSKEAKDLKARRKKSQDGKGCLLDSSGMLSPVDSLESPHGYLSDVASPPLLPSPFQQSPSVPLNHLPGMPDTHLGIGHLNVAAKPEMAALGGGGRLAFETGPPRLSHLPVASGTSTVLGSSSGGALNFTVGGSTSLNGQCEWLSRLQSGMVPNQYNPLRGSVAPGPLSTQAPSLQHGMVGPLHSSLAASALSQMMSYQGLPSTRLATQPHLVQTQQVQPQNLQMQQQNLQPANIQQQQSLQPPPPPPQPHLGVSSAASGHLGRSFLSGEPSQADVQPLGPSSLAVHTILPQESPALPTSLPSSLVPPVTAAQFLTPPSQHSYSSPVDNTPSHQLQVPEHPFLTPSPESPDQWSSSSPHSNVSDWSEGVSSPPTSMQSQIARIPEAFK
# UniProt Q15800, sequence (Q15800 whole entry): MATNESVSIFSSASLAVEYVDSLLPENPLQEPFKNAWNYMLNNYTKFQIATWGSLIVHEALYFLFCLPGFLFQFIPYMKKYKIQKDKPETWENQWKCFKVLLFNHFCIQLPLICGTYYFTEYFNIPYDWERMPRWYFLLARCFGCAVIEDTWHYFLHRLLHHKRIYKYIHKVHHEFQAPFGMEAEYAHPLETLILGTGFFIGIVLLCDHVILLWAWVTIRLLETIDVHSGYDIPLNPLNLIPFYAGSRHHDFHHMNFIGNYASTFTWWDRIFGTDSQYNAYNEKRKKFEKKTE
# UniProt Q13275, sequence (Q13275 whole entry): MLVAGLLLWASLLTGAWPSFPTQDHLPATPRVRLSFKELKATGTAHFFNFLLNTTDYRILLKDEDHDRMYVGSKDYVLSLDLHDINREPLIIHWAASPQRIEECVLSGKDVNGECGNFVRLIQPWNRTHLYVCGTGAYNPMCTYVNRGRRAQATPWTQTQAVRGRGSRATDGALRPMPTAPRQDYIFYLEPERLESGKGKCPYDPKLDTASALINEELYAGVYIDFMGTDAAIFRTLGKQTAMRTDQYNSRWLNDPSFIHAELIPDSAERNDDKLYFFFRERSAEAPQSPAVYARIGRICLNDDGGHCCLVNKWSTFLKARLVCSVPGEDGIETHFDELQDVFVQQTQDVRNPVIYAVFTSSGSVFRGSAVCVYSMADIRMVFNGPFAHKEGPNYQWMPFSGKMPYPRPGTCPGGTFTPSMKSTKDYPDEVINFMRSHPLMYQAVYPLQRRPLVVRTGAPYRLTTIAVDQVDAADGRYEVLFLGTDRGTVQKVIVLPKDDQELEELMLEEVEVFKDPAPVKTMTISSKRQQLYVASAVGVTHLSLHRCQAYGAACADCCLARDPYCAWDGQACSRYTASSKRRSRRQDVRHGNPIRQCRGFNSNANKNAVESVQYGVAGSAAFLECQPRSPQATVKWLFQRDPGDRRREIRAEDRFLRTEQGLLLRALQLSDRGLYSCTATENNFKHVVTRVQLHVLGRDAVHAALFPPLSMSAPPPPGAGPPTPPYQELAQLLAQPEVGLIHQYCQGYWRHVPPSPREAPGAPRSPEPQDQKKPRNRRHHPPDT
# UniProt Q96J84, sequence (Q96J84 whole entry): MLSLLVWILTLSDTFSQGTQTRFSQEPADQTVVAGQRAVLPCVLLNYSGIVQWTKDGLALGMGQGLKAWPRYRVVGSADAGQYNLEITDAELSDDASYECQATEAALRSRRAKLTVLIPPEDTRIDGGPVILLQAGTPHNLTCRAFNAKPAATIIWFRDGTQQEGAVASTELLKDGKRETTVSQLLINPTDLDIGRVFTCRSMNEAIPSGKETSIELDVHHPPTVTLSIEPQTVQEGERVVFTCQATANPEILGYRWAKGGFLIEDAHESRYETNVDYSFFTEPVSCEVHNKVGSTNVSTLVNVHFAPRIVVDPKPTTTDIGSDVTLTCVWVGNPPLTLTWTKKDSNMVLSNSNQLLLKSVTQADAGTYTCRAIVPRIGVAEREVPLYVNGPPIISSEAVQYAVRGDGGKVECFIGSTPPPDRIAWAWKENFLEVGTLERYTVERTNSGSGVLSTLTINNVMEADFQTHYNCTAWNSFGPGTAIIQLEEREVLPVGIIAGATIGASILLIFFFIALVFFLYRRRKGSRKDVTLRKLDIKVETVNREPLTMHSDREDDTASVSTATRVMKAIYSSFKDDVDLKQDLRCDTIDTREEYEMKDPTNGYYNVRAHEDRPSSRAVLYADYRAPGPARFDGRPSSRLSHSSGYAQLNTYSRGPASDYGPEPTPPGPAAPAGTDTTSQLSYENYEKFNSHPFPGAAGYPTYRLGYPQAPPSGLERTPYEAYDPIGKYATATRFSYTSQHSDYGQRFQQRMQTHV
# UniProt P19338, sequence (P19338 whole entry): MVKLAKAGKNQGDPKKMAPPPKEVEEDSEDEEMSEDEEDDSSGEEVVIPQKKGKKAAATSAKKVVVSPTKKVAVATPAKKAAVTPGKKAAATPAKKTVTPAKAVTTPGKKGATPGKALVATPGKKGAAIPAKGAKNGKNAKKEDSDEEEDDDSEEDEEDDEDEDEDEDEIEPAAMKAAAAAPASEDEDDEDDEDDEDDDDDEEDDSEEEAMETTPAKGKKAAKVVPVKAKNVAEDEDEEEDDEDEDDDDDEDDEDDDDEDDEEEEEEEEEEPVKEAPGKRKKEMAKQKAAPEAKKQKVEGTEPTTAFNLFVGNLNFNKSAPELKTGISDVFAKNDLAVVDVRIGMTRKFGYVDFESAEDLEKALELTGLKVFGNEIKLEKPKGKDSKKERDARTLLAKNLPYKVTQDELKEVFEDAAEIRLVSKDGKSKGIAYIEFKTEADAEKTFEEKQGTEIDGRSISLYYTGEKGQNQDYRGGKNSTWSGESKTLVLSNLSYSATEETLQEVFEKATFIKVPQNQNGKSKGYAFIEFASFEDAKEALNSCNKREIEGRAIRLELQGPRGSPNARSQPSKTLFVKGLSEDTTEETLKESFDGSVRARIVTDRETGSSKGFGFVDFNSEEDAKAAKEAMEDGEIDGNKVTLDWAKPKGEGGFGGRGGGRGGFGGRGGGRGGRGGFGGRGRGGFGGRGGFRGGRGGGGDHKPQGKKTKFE
row,Target,lysine labeling ratio R10:1
1,KIRREL (lysine site: K67) (UniProt Q96J84),0.92 (active)
2,UniProt Q15800 (lysine site: K284),1.82 (active)
3,SPTAN1 (lysine site: K241) (UniProt Q13813),7.04 (inactive)
4,MYH9 (lysine site: K656) (UniProt P35579),2.88 (inactive)
5,UniProt P02533 (lysine site: K328),11.3 (inactive)
6,UniProt Q13275 (lysine site: K62),3.35 (inactive)
7,HSPE1 (lysine site: K99) (UniProt P61604),4.89 (inactive)
8,PTGES2 (lysine site: K225) (UniProt Q9H7Z7),1.93 (active)
9,UniProt Q15149 (lysine site: K2129),3.49 (inactive)
10,SEMA3C (lysine site: K616) (UniProt Q99985),5.77 (inactive)
11,GAPDH (lysine site: K334) (UniProt P04406),5.36 (inactive)
12,RPL5 (lysine site: K197) (UniProt P46777),1.37 (active)
13,NOTCH1 (lysine site: K1607) (UniProt P46531),6.4 (inactive)
14,NEGR1 (lysine site: K180) (UniProt Q7Z3B1),1.72 (active)
15,NCL (lysine site: K449) (UniProt P19338),0.805 (active)
16,SERPINH1 (lysine site: K190) (UniProt P50454),2.12 (inactive)
17,LGALS1 (lysine site: K108) (UniProt P09382),1.62 (active)

# Reference: the supplement of paper PMC11001985
